The list is not random: actives were taken first. Their share in the collection is about 10%.
Gal4-VP16 FLuc: VP16 counterscreen qHTS for inhibitors of ROR gamma transcriptional activity; Drosophila S2 Gal4-VP16 UAS-luciferase, luminescence, 20 h; Potency, µM (top dose mostly 53.6 µM), for inactives: top-dose activity, negative = inhibition, actives largely listed as inhibitors; actives 3.5% (n = 310,000);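 also: Gal4-VP16 expression switched on by copper sulfate through the metallothionein promoter; % is scaled to controls: 0 for no effect and ±100 for the full control effect; nearly all actives have a fitted effect of over 50% in size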
SW480 rereplic: A quantitative high throughput screen for small molecules that induce DNA re-replication in SW480 colon adenocarcinoma cells; SW480 DNA re-replication, Hoechst DNA content imaging, 48 h; Potency, µM (doses to about 46.1 µM), for the others: at the top dose re-replication activation, hits mostly activators; actives 1.8% (n = 340,000); also: % of control where 0% means no effect; nearly all actives have a fitted effect of over 55% in size
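SW480 cells exposed to compounds for 48 hr at 37 C, 5% CO2, then Hoechst-stained 40 min. Nuclear DNA content imaged by fluorescence scanning (405 nm excitation, 500-530 nm emission); re-replication scored as increased high-intensity nuclei.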
ELG1 repair inh: qHTS screen for small molecules that inhibit ELG1-dependent DNA repair in human embryonic kidney (HEK293T) cells expressing luciferase-tagged ELG1; HEK293T ELG1-luciferase reporter, luminescence, 16 h; DNA damage induced by 5-fluorouridine; Potency, µM (titrated, usually from 46.1 µM), for the others: top-dose activity change, negative = inhibition, most hits filed as inhibitors; actives 2.3% (n = 330,000); also: % is scaled to controls: 0 for no effect and ±100 for the full control effect; nearly all actives have a fitted effect of over 55% in size
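DMSO vehicle served as the neutral condition. Each well held 2,000 cells given 5-fluorouridine plus compound; after 16 hr at 37 °C/5% CO2, ONE-Glo was added and luciferase measured 30 min later.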
RORg inh: qHTS for inhibitors of ROR gamma transcriptional activity | Drosophila S2 Gal4-RORgamma UAS-luciferase reporter, 20 h | actives 5.4% (n = 310,000) | Potency, µM (series often up to 53.6 µM), inactives show at the top dose activity change, negative = inhibition, hits mostly inhibitors; also: % is scaled to controls: 0 for no effect and ±100 for the full control effect; nearly all actives have a fitted effect of over 60% in size
Target sequence (P51450 whole entry, looked up, the tested form may be a part): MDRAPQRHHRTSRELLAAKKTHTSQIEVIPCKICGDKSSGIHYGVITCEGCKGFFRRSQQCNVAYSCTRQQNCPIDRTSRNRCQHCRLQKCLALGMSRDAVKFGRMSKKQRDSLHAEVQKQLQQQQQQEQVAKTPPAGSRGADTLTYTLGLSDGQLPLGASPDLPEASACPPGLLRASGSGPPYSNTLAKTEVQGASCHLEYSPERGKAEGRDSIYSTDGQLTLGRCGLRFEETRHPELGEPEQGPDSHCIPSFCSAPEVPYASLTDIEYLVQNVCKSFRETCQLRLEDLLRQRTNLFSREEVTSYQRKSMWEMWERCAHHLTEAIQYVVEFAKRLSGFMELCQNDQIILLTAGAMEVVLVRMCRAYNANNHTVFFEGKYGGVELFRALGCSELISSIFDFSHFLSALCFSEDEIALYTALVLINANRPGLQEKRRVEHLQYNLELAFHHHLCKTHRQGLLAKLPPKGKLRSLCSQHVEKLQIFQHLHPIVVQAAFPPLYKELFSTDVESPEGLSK
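A Gal4/UAS one-hybrid system in insect cells: metallothionein-promoter Gal4–ROR gamma fusion plus Photinus luciferase reporter. Copper sulfate 700 uM final, 20 hr ambient incubation, luminescent detection after 10 min with reagent.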
MCF10A rereplic: A quantitative high throughput screen for small molecules that induce DNA re-replication in MCF 10a normal breast cells | actives 2.9% (n = 350,000) | Potency, µM (series often up to 46.1 µM), inactives show top-dose activity, positive = re-replication, hits mostly activators | MCF 10A DNA re-replication, Hoechst nuclear intensity, 48 h; also: % of control where 0% means no effect; nearly all actives have a fitted effect of over 50% in size
* = called active by the depositor; ? = inconclusive; · = not tested or not shown; [ ] = remark or other dose. Calls follow the shape of the dose curve; as a rule, active = well fitted curve in the direction sought with a large enough effect; inconclusive = small, poorly fitted or top-dose-only effect, or another doubt; inactive = no such curve, though single readings can be large; an effect the other way counts as inactive or inconclusive. Potency is read from the fitted curve at half-maximal effect.

SMILES	Gal4-VP16 FLuc	SW480 rereplic	ELG1 repair inh	RORg inh	MCF10A rereplic
Cc1cc(N2CCOCC2)nc2ccc(NC(=S)N3CCN(c4ccccc4)CC3)cc12	8%	?	13%	?	211%
Cc1cc(C(=O)CN2C(=O)c3ccccc3S2(=O)=O)c(C)n1CC1CCCO1 (configuration not stated)	8.9µM*	-2%	5.2µM*	2.2µM*	0%
Cc1ccccc1NC(=O)CSc1nc(Nc2ccccc2)nc(N2CCOCC2)n1	4%	?	?	-45%	21%
Cc1ccc(Cl)cc1N1CCN(C(=O)CSc2nnc3n2C(C)(C)Cc2ccccc2-3)CC1	?	5%	12µM*	-72%	13µM*
Cc1ccc(-c2nnc(-c3ccccc3)c(-c3ccccc3)n2)cc1	5%	3%	13%	23%	22%
C=CCN(c1ccccc1)S(=O)(=O)c1cccc(C(=O)NCc2ccncc2)c1	·	-6%	8.2µM*	·	3%
COc1ccc(CCNC(=O)c2c(O)c3c([nH]c2=O)CCCC3)cc1OC	·	-1%	·	·	?
COc1ccc(NC(=S)NNC(=O)CNc2ccc(Cl)cc2)cc1	7.9µM*	0%	-21%	5.6µM*	19%
Cc1nnc(SCC2=C(C(=O)O)N3C(=O)C(NC(=O)C(C)n4nc(C(F)(F)F)cc4C)C3SC2)s1 (configuration not stated)	-6%	-22%	0%	18%	-1%
COc1ccc(Nc2nc(N)nc(CCl)n2)cc1	?	3.3µM*	?	-42%	?
S=c1[nH]nc(-c2ccccc2)n1/N=C/c1ccc(-c2ccccc2Cl)o1	?	1%	22%	4.5µM*	8.2µM*
COc1cccc(COc2cc3ccccc3nc2C)c1	5µM*	7%	?	-27%	7%
O=Nc1c(-c2ccccc2)[nH]n(-c2ccccc2)c1=O	16µM*	2%	-3%	?	0%
CCOc1ccccc1-c1nnc(SCC(=O)Nc2ccccc2)o1	4%	-3%	-7%	2%	-1%
CCn1cc(C(=O)NCC2CCCO2)c(=O)c2cc(S(=O)(=O)N(C)C)ccc21 (configuration not stated)	-2%	-5%	-16%	14%	6%
Cc1ccc(S(=O)(=O)Nc2cc(-c3ccccc3)nn2C)cc1Cl	-7%	-3%	-3%	12%	12%
C=CCN(CC=C)c1cnn(-c2nc3ccccc3[nH]2)c(=O)c1Cl	-3%	13%	?	20%	29%
CN1CCc2c(sc(NC(=O)c3ccc(S(=O)(=O)N4CCCC4)cc3)c2C(N)=O)C1	-6%	1%	-9%	-38%	14%
CCOC(=O)C1=C(c2cccc(F)c2)NC(=S)NC1C (configuration not stated)	?	-11%	-26%	14µM*	3%
COc1ncc2nc(CCc3ccccc3)c(=O)n(C)c2n1	-4%	·	·	31%	·
NC1=NC(c2ccccc2C(F)(F)F)N(c2ccc(F)c(Cl)c2)C(N)=N1 (configuration not stated)	-7%	3%	-2%	18%	5%
CCCOC(=O)c1ccccc1O	2%	-5%	·	8%	-4%
O=C(Nc1ccc(S(=O)(=O)N2CCOCC2)cc1)c1ccc(S(=O)(=O)N2CCOCC2)cc1	-8%	-19%	0%	10%	-1%
CCOC(=O)c1c(C)[nH]c(=S)c(C#N)c1-c1ccc(Cl)cc1	?	0%	-1%	11µM*	?
CCN1C/C(=C/c2ccc(OC)c(O)c2)C(=O)/C(=C/c2ccc(OC)c(O)c2)C1	?	?	?	6.3µM*	?
SMILES	Gal4-VP16 FLuc	SW480 rereplic	ELG1 repair inh	RORg inh	MCF10A rereplic
CN(C)C(=O)CN1C(=O)NC2(CCc3ccccc32)C1=O (configuration not stated)	8%	-3%	9%	1%	12%
CC1CCCC(NC(=O)COC(=O)c2cc3ccccc3oc2=O)C1C (configuration not stated)	·	-2%	?	·	1%
C/C(=N\NC(=O)c1ccccc1)c1cc2cc([N+](=O)[O-])ccc2oc1=O	5µM*	10%	-8%	7.9µM*	1%
CCc1cc(C(=O)N(C)CC(=O)Nc2c(Cl)cccc2Cl)sc1C	·	3%	2%	·	19%
Cc1cc[n+](C2=C([O-])c3ccccc3C(=O)/C2=N\S(=O)(=O)c2cccs2)cc1C	11µM*	?	23µM*	16µM*	21µM*
CC/C(=N\Nc1ccc([N+](=O)[O-])cc1)c1ccccc1	-3%	?	?	-1%	16µM*
N#Cc1c(-c2ccccc2Cl)c2c([nH]c1=O)-c1ccccc1OC2	-1%	18µM*	-7%	-17%	4.1µM*
Cc1nc(-n2[nH]c3c(c2=O)CCCC3)[nH]c(=O)c1Cc1ccccc1	2.5µM*	9.2µM*	?	2.2µM*	21µM*
Cc1nnc(NC(=O)c2ccc(S(=O)(=O)N3CC(C)CC(C)C3)cc2)o1 (configuration not stated)	1.4µM*	?	?	1.4µM*	-8%
CCOc1cc(CN2CCCC(N3CCN(c4ccc(F)cc4)CC3)C2)ccc1OC (configuration not stated)	-13%	-47%	0%	1%	4.1µM*
O=C(Nc1nc(-c2ccccn2)cs1)c1ncc(Cl)c(Cl)c1Cl	10µM*	15%	2%	6.3µM*	?
CC[C@]1(O)CC2CN(CCc3c([nH]c4ccccc34)[C@@](C(=O)OC)(c3cc4c(cc3OC)N(C)[C@H]3[C@@](O)(C(=O)OC)[C@H](OC(C)=O)[C@]5(CC)C=CCN6CC[C@]43[C@@H]65)C2)C1 (some centres not stated)	-9%	0.75µM*	·	?	?
CC(C)c1ccc(NC(=S)NN2CCN(C)CC2)cc1	14%	-2%	-9%	11µM*	6%
COc1ccc(C(=O)COC(=O)CCN2C(=O)C3CC=CCC3C2=O)c(OC)c1 (configuration not stated)	·	3%	?	·	?
COc1ccccc1NC(=S)NCc1cccs1	-27%	-8%	0%	?	7%
O=C(NCc1nc2ccccc2[nH]1)[C@H]1C[C@@H]1[C@H](NP(=O)(c1ccccc1)c1ccccc1)c1ccccc1	7%	·	·	0%	·
CC1CCCCN1S(=O)(=O)c1ccc(C(=O)Nc2nnc(-c3ccco3)o2)cc1 (configuration not stated)	0.63µM*	?	?	0.71µM*	21%
Cc1cccc2nc(-c3cccnc3)c(Nc3ccccc3)n12	1%	3%	18µM*	2%	-8%
COc1ccccc1NC(=O)N1CCC(NC(=O)C(Cc2ccccc2F)NC(C)=O)CC1 (configuration not stated)	-7%	-5%	5%	3%	0%
Cc1nc2c(-c3ccc(F)cc3)c(C)[nH]n2c(=O)c1Cl	11µM*	7.3µM*	-1%	11µM*	13%
COc1ccc(NC(=S)Nc2ccccc2OC)c(OC)c1	1%[10 µM]	10%	1%	14%	2%
O=C(NCCCN1CCOCC1)c1ccc(-n2nc(C(F)(F)F)cc2-c2cccs2)cc1	5%	0%	15µM*	2%	?

Compound activity from PubChem.
